# Measurements reported in the supplement of paper PMC6555819.
# Tested on: THRa homodimer (NR concentration 90 nM)
# Assay: PBM binding z-score (relative to random genomic background probes); higher = stronger binding; sequences stand for … in GC…GCGATTGACAGCGTAGAATGAAGG
# Outline: (§1)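 Scanned fluorescence from custom Agilent 4×180K protein-binding microarrays was regression-normalized. Binding z-scores use random background probes as reference. Ligand-free nuclear receptor dimers were incubated on the arrays for 1 h and detected with antibodies against each partner (one per run).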
row,Sequence,PBM binding z-score
1,ACAGACAGGTGATGAAGGTAAGTCAGGCTATCAT,-0.25
2,GCTTGTAGATCTAGGTTAAGAAAGACTAAGCTAA,-0.767
3,ACAGACAGGTGATGAAGGTAACACAGGCTATCAT,0.246
4,GCGACTGGGGCATCAGCAGGTTACCCTAACTTAA,0.628
5,CGTCCAAGGTCAGCAGGTCTGTGAAAGCGACGTG,1.82
6,ATCTCTAGGAAAGACTCAGTTCAGTGAAGAACGC,0.155
7,CAAACTCGGTCACCGGAAGGTCAAAGTCCGCATG,1.59
8,TCATATACGTAAACAGGTGAAAGTCCGTAAGTTA,0.342
9,ATATGTAGGTTAGCTGGGGTGATTCAGACTAGGC,1.26
10,GCTGCTAGGTCAACTGATGGTCTGCTAAAGCTCG,1.02
11,TCTATTATTTGAAGGGCAACCGACGAGTCCGTTT,0.572
12,AGAATGCGGTTACCAAAGATCAGGGAAACGCTTG,-1.27
13,ATACCAAGGTGATCGGGAGGTCGTTGATACTAAC,1.27
14,ATTCAAAGTTCATCTAGGTAACGTAAGATATGCT,0.475
15,CCTCGGAGGACAACAGGGGGTCAGAGCTGCCAGA,1.04
16,TCTATTAGTTGAAGGGCAACTGACGAGTCCGTTT,-0.0338
17,CCTAGCAGGCCATGGTCACTCAAGCATTTCGCTT,-0.618
18,TCTGCTAGGTCAACGATGGTCAACTAATCTGCTA,1.05

# Tested on: VDR:RXRa (NR concentration 270 nM, RXRa partner concentration 90 nM)
# Assay: as above
# Outline: as §1
row,Sequence,PBM binding z-score
1,CCTTACGGGTCACTGACAGGTTAAAGCATTTGGA,3.75
2,GATACAGGGACAAGGCCAGAGTACGCGTATTGAT,-0.523
3,CGTCCTAGGTCAAGGTCAGTGAAAGAGACTCGAA,3.2
4,CCTACTGAGCCAAAGGTCATTGATTCCAATGCTC,4.81
5,CATACAGGGTCAGCCAGGCCAGAGTAGGGACGGC,4.58
6,GGAATGAGGGCAAAGTTGATAGCATCTGTCGACG,1.82
7,CCGAGTAGGTTATCGGGCATTCAGGCAACGGTGA,-0.386
8,TAATATAGGTAAATGCTAGGTGAAAGTCCGATCT,0.36
9,CCTTACGGGTCACGATGTTATAGCACGACGAGCG,3.73
10,GCAGACAGCTGAAACGCAGGTAACTCAGGGTGGC,-0.826
11,TCAATGAGGTTATAAGATCAGGGAACGTTGCAAA,1.22
12,CCTAACGGGTCACTGACAGGTTATAGCATTTGGA,3.21
13,CGTCCAAAGTCAATGCTAGGTCAGTGAAAGCATT,0.457
14,TCATATAGGTAAACAGGTGAAAGTTCGTAAGTTA,1.98
15,ACAGACAGGTAATGAAGGTAACTCAGGCTATCAT,0.244
16,TCAGACAGGTGAAGGTAATTCAGGTACGCAGTCG,1.1
17,CGAACTAGGTCAAGAGGTCAAAGTCCGCTTCCCG,6.13
18,CCTCGGAGGACAACAGGAGGTCGGAGCTGCCAGA,-0.0445
19,AGAATGAGGTTATACGTAGATCAGGAAAGAAAGT,1.51
20,GCGACTGGGTCAAAGCAGGTTACCATAAGGTTGG,3.06

row,Sequence,PBM binding z-score
1,CATACAGGGTCAGGTAGGCCAGAGTAGGGACGGC,3.35
2,TCTAGTTGGTCACGGAGGCCACACACGACGGGTA,2.19
3,ACAGACAGGTGATGAAGGTAAGTCAGGCTATCAT,-0.133
4,GCTTGTAGATCTAGGTTAAGAAAGACTAAGCTAA,-0.392
5,ACAGACAGGTGATGAAGGTAACACAGGCTATCAT,0.561
6,GCGACTGGGGCATCAGCAGGTTACCCTAACTTAA,-0.249
7,CGTCCAAGGTCAGCAGGTCTGTGAAAGCGACGTG,4.69
8,ATCTCTAGGAAAGACTCAGTTCAGTGAAGAACGC,0.436
9,CAAACTCGGTCACCGGAAGGTCAAAGTCCGCATG,4.77
10,TCATATACGTAAACAGGTGAAAGTCCGTAAGTTA,1.38
11,ATATGTAGGTTAGCTGGGGTGATTCAGACTAGGC,1.01
12,GCTGCTAGGTCAACTGATGGTCTGCTAAAGCTCG,1.29
13,TCTATTATTTGAAGGGCAACCGACGAGTCCGTTT,1.55
14,AGAATGCGGTTACCAAAGATCAGGGAAACGCTTG,-0.612
15,ATACCAAGGTGATCGGGAGGTCGTTGATACTAAC,2.58
16,ATTCAAAGTTCATCTAGGTAACGTAAGATATGCT,4.93
17,CCTCGGAGGACAACAGGGGGTCAGAGCTGCCAGA,3.17
18,TCTATTAGTTGAAGGGCAACTGACGAGTCCGTTT,0.937
19,CCTAGCAGGCCATGGTCACTCAAGCATTTCGCTT,-0.485
20,TCTGCTAGGTCAACGATGGTCAACTAATCTGCTA,2.27
